Consider 40 sequences from the supplement of paper PMC6555819.

The test system of the experiment is LXRb homodimer (NR concentration 270 nM). Put plainly: PBM binding z-score (relative to random genomic background probes); higher = stronger binding; sequences stand for … in GC…GCGATTGACAGCGTAGAATGAAGG
The method, boiled down:
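Probes were double-stranded and carried 34-nt variable regions with direct-repeat seeds, single-nucleotide variants, half-site ablations and random human genomic background sequences, printed on custom Agilent 4×180K protein-binding microarrays. Arrays were incubated 1 h with ligand-free nuclear receptor dimers in PBS pH 7.4, 2% milk, 0.02% Triton X-100, 1 mM DTT, 0.2 mg/mL BSA and 0.4 mg/ml salmon testes DNA. Antibodies against each partner (one per run) detected binding, and scanned fluorescence was regression-normalized. Binding z-scores use the random background probes as reference.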
Consider CAGAGTAGGTTATGGGGCATTCAGGCAACGGTGA, for which the PBM binding z-score is -0.04. Regarding TGAATGAGGTTAAACATCAGGGAACGTGGCGTCG, the PBM binding z-score is -0.0141.

The sequence TAGCCTAGGTCATGGGCCCGTATACCACGCGAAC returned a PBM binding z-score of -0.0336.

Regarding ACTCGGAGGACTAAGGTCAGAGCTACGCCAGTGA, the PBM binding z-score was -0.00791. Regarding CAAACTAGGTCAAGAAAGGTCAAAGTCGAATGAC, the PBM binding z-score was 2.48. Next, CCGACTAGGGCATAAGGTTACCATAAGCCAGCCC: -0.736; TGTCAAAGTTCAAAGGTAACGTGAGTATCCACAC: 1.54. Sequence GCTTGTAGATCAAGGTTAAGCAAGACTAAGCTAA displayed a PBM binding z-score of -0.925. For the sequence ACAGACAGGTGATGAAAGTAACTCAGGCTATCAT, the PBM binding z-score is -0.446. AACTCTAGGTAAAGATAGTTCAGTGAATGCAAAT had a PBM binding z-score of -0.176. The value for CGAACGAGGGCATGAGTTGTTAGCAAATGCCGAT was -1.1. Take TCTTGTACATCAGCAGGTTAAGAAAGCTGGCCAA: the PBM binding z-score is 0.127. Consider TCTGCTAGGTAAGTTGGTCAGCTAACGAGCTGCC, for which the PBM binding z-score is -0.795. Next, ACTATTAGTTGACTTAGGGCAACCCATACGACGC: 0.53; GCTCGGAGGACAAGGCCAGAGCTTTGTCCGTAGA: -1.59. On to GGAACGAGGGCACAGTTGATAGCATCTGTCGACG, for which the PBM binding z-score is -0.903. As for TAGCCTAGGTCATTCAGGTGCCAGTATAGAAAGC, the PBM binding z-score worked out at 0.913. ATACCAAGGGGATCGTGAGGTCGTTGATACTAAC: the PBM binding z-score was -0.272.

For the sequence ATATGTAGGTTATCGGGTCATTCAATTTGCGCAT, the PBM binding z-score is 0.979. The sequence TCGAGTAGGTTAGACGGGGCATTCAGCCAACATA registered a PBM binding z-score of -0.523. Next, CAAACTAGGTCTAAGGTCAAAGTCGAGCCAACCA: 1.16; ATATGTAGGTAAGCTGGGGTCATTCAGACTAGGC: 1.58; CGGACTAGGTCAAGGACAGTGAATCTCCGCACGC: -0.662. TCGAGTAGGTTAGTGGCATTCAGAATGGCGTCGA registered a PBM binding z-score of -1.05.

CCAGCTAGGTCATGGTCAGCTAATCTACAGTATG gave a PBM binding z-score of -0.361. Regarding ACTATAAGTTGAGACGAGGGCAACCGATAGGTTG, the PBM binding z-score is -0.00417. As for TCTTGTTGATCAACAGGAGGTTAAGAAAGATCGA, the PBM binding z-score was -0.0113. For CAAACTAGGTCGCGAAAGGTCAAAGTCGAATGAC, the PBM binding z-score came to 1.92.

Consider GGAACGAGGGCAAAGTTGATAGCATCTGTCGACG, for which the PBM binding z-score was -0.272. For the sequence CGTCCAAGGTCAATGTCAGTGAAAGAGACTCGAA, the PBM binding z-score came to 1.05. Turning to ACAATGAGGTTAAGATCAGGGAAACAGAATACAT, the PBM binding z-score came out at 0.674.

Turning to ACTTACGGGTCAACGAGGTTATAGAACGCGTATA, the PBM binding z-score was 0.433.

In turn, TCTAGTTGGTCAAAGGTCACTCACTCGAAATGCG had a PBM binding z-score of 2.23. Sequence TCTCGTTGGTCAAAGGTCACACACTCGAAATGCG gave a PBM binding z-score of 2.23. Sequence TCTGCTGGGTCAGTTGGTCAGCTAACGAGCTGCC registered a PBM binding z-score of 0.206. As for GCGACTGGGGCATCAGCAGGTTCCCATAACTTAA, the PBM binding z-score was -1.52. With CCTAGTGGGCCAAAAAGGTCATTGATGCCGATAA, the PBM binding z-score worked out at 0.134. Sequence TAGCCTAGGTCATACGGGCCAGTATAGTGTCGGC returned a PBM binding z-score of -0.00996.

In turn, CCGACTGGGGCATAAAGGTTACCATACCATCCGG gave a PBM binding z-score of -0.959.

In turn, CCTGCTGGGCCATTCAGAGGTCATTGATCATATG registered a PBM binding z-score of 0.198.
